AMA1 RON2 block: AMA1-RON2 (P. falciparum) interaction inhibition | AlphaScreen AMA1-biotinylated RON2 peptide binding | Potency, µM (highest dose often 58.2 µM), inactives show at the highest dose activity change, negative = inhibition, usual class: inhibitors | 360,000 compounds, 0.2% hits;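 also: 0% = vehicle wells and -100% = peptide control; nearly all actives have a fitted effect of over 45% in size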
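AMA1 (3D7) with his tag at 25 nM final met compounds first, then biotinylated RON2 peptide at 25 nM; detection used donor plus acceptor beads, 10 µg/mL apiece, read by AlphaScreen after 30 min at room temperature.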
Pf growth 96h: P. falciparum growth inhibition at 96 hour, primary screen for plastid delayed-death inhibitors; P. falciparum luciferase reporter growth, 96 h; Potency, µM (highest dose often 28.7 µM), for inactives: at the top dose activity change, negative = inhibition, usual class: inhibitors; 320,000 compounds, 6.9% hits
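Infected RBCs, 2% Hct / 0.05% parasitemia final; luciferase-reporter P. falciparum; cpd 96 h, 37 C, 5% CO2; luciferase detection reagent; luminescence.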
VACV mCherry inh: inhibitors of vaccinia virus infection (mCherry reporter signal); Vaccinia virus mCherry reporter infection, fluorescence; Potency, µM (series often up to 36.5 µM), without a hit: top-dose activity change, negative = inhibition, usual class: inhibitors; 310,000 compounds, 0.63% hits; AID 720579; calls by dose curve; tested in A549 cells; also: nearly all actives have a fitted effect of over 35% in size
Pf growth 48h: P. falciparum growth inhibition at 48 hours (one generation); P. falciparum luciferase growth in erythrocytes, 48 h; Potency, µM (titrated, usually from 28.7 µM), inactives show top-dose activity change, negative = inhibition, actives largely listed as inhibitors; 310,000 compounds, 5.9% hits
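Here the parasites carry a stable luciferase gene and grow inside erythrocytes in Albumax-based RPMI medium with compound for one erythrocytic cycle. Activity is scored as loss of luminescent signal.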
VACV Venus inh: vaccinia inhibition (Venus reporter). Vaccinia virus Venus reporter expression, fluorescence. Potency, µM (doses to about 36.5 µM), for the others: top-dose activity change, negative = inhibition, usual class: inhibitors. 330,000 compounds, 0.46% hits. AID 720580; calls by dose curve; tested in A549 cells; also: nearly all actives have a fitted effect of over 30% in size
* marks the source's active call; other numbers are inactive results; i = inactive; ? = inconclusive; . = no result given; [ ] = another dose, or the depositor's remark. Sampled rows, rich in hits. Any-hit rate of the full collection: about 8.7%. Unless noted, calls follow the shape of the dose curve; as a rule, active = well fitted curve in the direction sought with a large enough effect; inconclusive = small, poorly fitted or top-dose-only effect, or another doubt; inactive = no such curve, though single readings can be large; an effect the other way counts as inactive or inconclusive. Unless noted, % is scaled to controls: 0 for no effect and ±100 for the full control effect; potency is read from the fitted curve at half-maximal effect.

SMILES	AMA1 RON2 block	Pf growth 96h	VACV mCherry inh	Pf growth 48h	VACV Venus inh
O=c1cc(-c2cccc(F)c2)[nH]c2ccccc12	12%	?	i	?	?
O=C(c1ccc2c(c1)OCO2)N1CCC2(CC1)Oc1ccc(F)cc1C(=O)C21CC(c2ccccc2)=NO1 (stereo not given)	-6%	?	i	13µM*	-19%
CN(c1ccccc1)c1nc(-n2ccnc2)nc(-n2ccnc2)n1	6%	.	-8%	?	-10%
CN(C)S(=O)(=O)c1cccc(NC(=O)c2cccc(S(=O)(=O)N3CCc4ccccc43)c2)c1	-1%	9.3µM*	.	5.9µM*	.
COC(=O)c1cc(C)nc2c1c(=O)nc(SCc1ccccc1F)n2C1CC1	.	.	-11%	.	-5%
Cc1ccc(C)c(S(=O)(=O)N2CCN(C(=O)CCCc3c[nH]c4ccccc34)CC2)c1	-21%	?	-18%	15µM*	-27%
CNC(=O)c1c(NC(=O)c2ccc(S(=O)(=O)N3CCCCC3)cc2)sc2c1CCC2	.	.	-12%	.	-16%
CSc1nc2nc(C(F)(F)F)cc(-c3ccccc3)n2n1	7%	2.9µM*	-29%	.	-18%
Cc1ccc([N+](=O)[O-])cc1NC(=O)c1cccnc1	-2%	10µM*	i	-4%	-3%
CCCCNC(=O)CCn1nc(-c2ccccc2)ccc1=O	18%	?	2%	17%	-5%
CCN(CC(=O)O)S(=O)(=O)c1cc(Cl)ccc1Cl	-2%	13µM*	-10%[1.46 µM]	7%	-22%
CC(=O)N(CCC1(c2ccc(C)cc2)CCOC(C(C)C)C1)Cc1ccco1 (stereo not given)	-21%	4.1µM*	i	5.9µM*	-11%
Cc1ccc(-c2c(C(=O)N/N=C/c3ccco3)nnn2-c2nonc2N)cc1	77%	?	0%	?	-5%
COc1cc(-c2c(C#N)c(N)nc3c2c(C)nn3-c2ccc(C)c(C)c2)cc(OC)c1OC	0%	-22%[5.75 µM]	.	4.7µM*	.
COc1ccc(NC(=O)c2nn(C)c(=O)c3ccccc23)cc1S(=O)(=O)Nc1ccccc1Cl	-6%	-15%	.	-10%	.
CC(C)COc1ccc(C(=O)N(Cc2ccc(N(C)C)cc2)Cc2ccco2)cc1	.	.	-6%	.	-7%
O=C(Nc1cccc(C(F)(F)F)c1)C1CCN(S(=O)(=O)c2ccc(N3CCCC3=O)cc2)CC1	4%	13µM*	.	?	.
COc1cc2c(cc1OC)n(CC(=O)c1cccc(Cl)c1)c(=O)n1nc(CCn3nc(C)cc3C)nc21	.	.	-24%	.	-15%
CCc1ccc(C2=C(C)C(N3CCC(C(=O)NCCc4ccco4)CC3)=NS2(=O)=O)cc1	.	.	-9%[7.34 µM]	.	-5%[7.34 µM]
COc1ccc(N=C2SC(CC(=O)Nc3ccccc3)C(=O)N2CC2CCCO2)cc1 (stereo not given)	-6%	?	.	12µM*	-15%
COc1ccc(C[C@@H]2CN3C(=NC[C@@H]3C)N2CCNC(=O)c2ccc(C)c(Br)c2)cc1	0%	13µM*	-18%	?	-22%
COc1cccc2c1c(NC(=O)c1cc(C)on1)nn2C	-2%	31%	i	60%	-17%
O=S(=O)(NC1CCCC1)c1cccc(S(=O)(=O)N2CCC(n3nnc4ccccc43)CC2)c1	-9%	42%	.	10µM*	.
COc1cc(OC)cc(C(=O)Nc2ccc(S(=O)(=O)Nc3cnc4ccccc4n3)cc2)c1	-2%	.	-13%	.	-9%
Cc1csc(CN(C)C(=O)c2sc3ncnc(NCC4CCCO4)c3c2C)n1 (stereo not given)	.	.	i	.	-2%
SMILES	AMA1 RON2 block	Pf growth 96h	VACV mCherry inh	Pf growth 48h	VACV Venus inh
CC(C)Sc1oc(-c2ccco2)nc1S(=O)(=O)c1ccc(F)cc1	-1%	15µM*	.	?	.
CC1CCCN(c2cc(N(C)CCO)c([N+](=O)[O-])c3nonc23)C1 (stereo not given)	-14%	?	8%	-1%	-14%
Oc1ccc(Cl)cc1CNCc1ccc(F)cc1	13%	5.2µM*	-8%	5.2µM*	-19%
COc1ccccc1CNC(=O)CCC(=O)N1CC2CCCN2c2ccccc21 (stereo not given)	.	.	i	.	-13%
CCOC(=O)Cc1csc(NC(=O)CSc2nnc(C3CC3)n2C)n1	9%	13µM*	-11%	2%	-9%
CCn1cc(CN2CCCC(C(=O)Nc3cccc(-n4cccn4)c3)C2)c(C)n1 (stereo not given)	4%	10µM*	-4%	-29%	-18%
Cc1cccc(CS(=O)(=O)Cc2ccc(C(=O)NCc3ccc(F)cc3)o2)c1	.	.	-23%	.	-21%
COC(=O)c1cc(NS(=O)(=O)c2cc(Br)cc3c2N(C(C)=O)CC3)cc(C(=O)OC)c1	.	.	-10%	.	-2%
CCOC(=O)c1cc(S(=O)(=O)NCc2ccc(OC)cc2)[nH]n1	.	.	-9%[7.34 µM]	.	-11%[7.34 µM]
O=C(c1ccccc1F)c1cn(Cc2ccc(F)cc2)c2ccccc12	-21%	7.4µM*	?	-5%	-27%
COc1ccccc1CNC(=O)c1cc2ccc3ccc(C)[nH]c3c2n1	.	.	-17%	.	-5%
CC(=O)NCCNC(=O)c1cnn(-c2nccc(-c3cc(C)sc3C)n2)c1C	.	.	-4%	.	-7%
O=C(COc1ccccc1)Nc1ccc(C(=O)OCc2cc(=O)n3nc(C4CC4)sc3n2)cc1	.	.	-8%	.	-2%
O=c1cc(N2CCCCCC2)[nH]c(=O)n1-c1ccccc1Cl	9%	-3%	i	6%	-10%
Cc1ccc(NC(=O)CSc2ncnc3ccccc23)cc1S(=O)(=O)N1CCOCC1	-7%	?	?	12µM*	-18%
COc1ccc(CNC(=O)C(OC(C)=O)c2ccccn2)cc1 (stereo not given)	30%	15µM*	-18%	29%	-12%
Cc1cccc(Cn2c(C)nc3c(N)c(C)c(C)cc32)c1	-23%	?	-6%	10µM*	-1%
COc1ccc(Cl)cc1C(=O)Nc1ccc2nc3n(c(=O)c2c1)CCCC3	0%	2.1µM*	-22%	?	-18%
O=C(CCCCCN1C(=O)C2C3C=CC(C3)C2C1=O)Nc1nccs1 (stereo not given)	-5%	2.3µM*	.	.	.
O=c1oc2c(CN3CCOCC3)c(O)c(Cl)cc2c2c1CCC2	.	2%	.	1µM*	.
Cc1ccc(/C=N/Nc2cn[nH]c(=O)n2)o1	44%	11%	-9%	35%	-12%
COc1cccc(N2CC(NC(=O)c3ccc(S(=O)(=O)N4CCOCC4)cc3)CC2=O)c1 (stereo not given)	.	.	-7%[7.34 µM]	.	-9%[7.34 µM]
Cc1ccc(/C=N/NC(=O)c2ccccc2OCc2ccc(F)cc2)o1	29%	?	.	?	.
COc1cc(/C=C2\SC(=Nc3ccc(O)cc3)NC2=O)cc(OC)c1O	-6%	9.3µM*	-5%	3.7µM*	216%
O=[N+]([O-])c1c(Nc2ccccc2O)cc(Cl)c2nonc12	-2%	2%	-24%	12µM*	?
